# Results from the supplement of paper PMC4466140.
# Legend:
# Experiment in all cases: SPOT peptide array binding signal intensity (averaged, normalized) (arbitrary units (background-subtracted, floor 0; scale differs between SH3 domains)); higher = stronger binding of the SH3 domain to the peptide
# [1] = molecular target: AgAbp1
# How it was run: (§1)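 GST-fused SH3 domains from four yeast species were expressed in E. coli BL21(DE3), purified on glutathione Sepharose and incubated at 10 μg/ml overnight at 4°C in TBS-based blocking buffer on cellulose membranes carrying synthetic 15-mer peptides, with cysteines replaced by serines. Bound protein was detected with anti-GST antibody, an HRP anti-mouse secondary and luminol, then imaged and quantified with Genespotter. Binding signal is the normalized, background-subtracted spot intensity averaged over replicates, in arbitrary units that differ between domains.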
# [2] = molecular target: AgBbc1
# How it was run: as §1
# [3] = molecular target: AgBem1-D1
# How it was run: as §1
# [4] = molecular target: AgBzz1-D1
# How it was run: as §1
# [5] = molecular target: AgBzz1-D2
# How it was run: as §1
# [6] = molecular target: AgCyk3
# How it was run: as §1
# [7] = molecular target: AgFus1
# How it was run: as §1
# [8] = molecular target: AgHof1
# How it was run: as §1
# [9] = molecular target: AgHse1
# How it was run: as §1
# [10] = molecular target: AgLsb1
# How it was run: as §1
# [11] = molecular target: AgLsb4
# How it was run: as §1
# [12] = molecular target: AgMyo5
# How it was run: as §1
# [13] = molecular target: AgNbp2
# How it was run: as §1
# [14] = molecular target: AgRvs167
# How it was run: as §1
# [15] = molecular target: AgSho1
# How it was run: as §1
# [16] = molecular target: AgSla1-D1-D2
# How it was run: as §1
# [17] = molecular target: AgSla1-D3
# How it was run: as §1
# [18] = molecular target: CaAbp1-D1
# How it was run: as §1
# [19] = molecular target: CaAbp1-D2
# How it was run: as §1
# [20] = molecular target: CaBbc1
# How it was run: as §1
# [21] = molecular target: CaBem1-D1
# How it was run: as §1
# [22] = molecular target: CaBzz1-D1
# How it was run: as §1
# [23] = molecular target: CaBzz1-D2
# How it was run: as §1
# [24] = molecular target: CaCyk3
# How it was run: as §1
# [25] = molecular target: CaFus1
# How it was run: as §1
# [26] = molecular target: CaHof1
# How it was run: as §1
# [27] = molecular target: CaHse1
# How it was run: as §1
# [28] = molecular target: CaLsb1
# How it was run: as §1
# [29] = molecular target: CaLsb4
# How it was run: as §1
# [30] = molecular target: CaMyo5
# How it was run: as §1
# [31] = molecular target: CaNbp2
# How it was run: as §1
# [32] = molecular target: CaRvs167
# How it was run: as §1
# [33] = molecular target: CaRvs167-3
# How it was run: as §1
# [34] = molecular target: CaSho1
# How it was run: as §1
# [35] = molecular target: CaSla1-D1-D2
# How it was run: as §1
# [36] = molecular target: CaSla1-D3
# How it was run: as §1
# [37] = molecular target: ScAbp1
# How it was run: as §1
# [38] = molecular target: ScBbc1
# How it was run: as §1
# [39] = molecular target: ScBem1-D1
# How it was run: as §1
# [40] = molecular target: ScBzz1-D1
# How it was run: as §1
# [41] = molecular target: ScBzz1-D2
# How it was run: as §1
# [42] = molecular target: ScCyk3
# How it was run: as §1
# [43] = molecular target: ScFus1
# How it was run: as §1
# [44] = molecular target: ScHof1
# How it was run: as §1
# [45] = molecular target: ScHse1
# How it was run: as §1
# [46] = molecular target: ScLsb1
# How it was run: as §1
# [47] = molecular target: ScLsb2
# How it was run: as §1
# [48] = molecular target: ScLsb3
# How it was run: as §1
# [49] = molecular target: ScLsb4
# How it was run: as §1
# [50] = molecular target: ScMyo3
# How it was run: as §1
# [51] = molecular target: ScMyo5
# How it was run: as §1
# [52] = molecular target: ScNbp2
# How it was run: as §1
# [53] = molecular target: ScPex13
# How it was run: as §1
# [54] = molecular target: ScRvs167
# How it was run: as §1
# [55] = molecular target: ScSho1
# How it was run: as §1
# [56] = molecular target: ScSla1-D1-D2
# How it was run: as §1
# [57] = molecular target: ScSla1-D3
# How it was run: as §1
# [58] = molecular target: SpAbp1-D1
# How it was run: as §1
# [59] = molecular target: SpBbc1
# How it was run: as §1
# [60] = molecular target: SpBzz1-D1
# How it was run: as §1
# [61] = molecular target: SpBzz1-D2
# How it was run: as §1
# [62] = molecular target: SpCyk3
# How it was run: as §1
# [63] = molecular target: SpHof1
# How it was run: as §1
# [64] = molecular target: SpHof1-2
# How it was run: as §1
# [65] = molecular target: SpHof1-3
# How it was run: as §1
# [66] = molecular target: SpHse1
# How it was run: as §1
# [67] = molecular target: SpLsb1
# How it was run: as §1
# [68] = molecular target: SpLsb4
# How it was run: as §1
# [69] = molecular target: SpMyo1
# How it was run: as §1
# [70] = molecular target: SpNbp2
# How it was run: as §1
# [71] = molecular target: SpPex13
# How it was run: as §1
# [72] = molecular target: SpRvs167
# How it was run: as §1
# [73] = molecular target: SpSla1-D1-D2
# How it was run: as §1
# [74] = molecular target: SpSla1-D3
# How it was run: as §1
binder,measurement,setting,value
QLLNPNRRAPRRPLS,SPOT peptide array binding signal intensity,[1],104
same,SPOT peptide array binding signal intensity,[2],451
same,SPOT peptide array binding signal intensity,[3],328
same,SPOT peptide array binding signal intensity,[4],59
same,SPOT peptide array binding signal intensity,[5],45
same,SPOT peptide array binding signal intensity,[6],2
same,SPOT peptide array binding signal intensity,[7],158
same,SPOT peptide array binding signal intensity,[8],89.8
same,SPOT peptide array binding signal intensity,[9],144
same,SPOT peptide array binding signal intensity,[10],9.25
same,SPOT peptide array binding signal intensity,[11],25
same,SPOT peptide array binding signal intensity,[12],60.5
same,SPOT peptide array binding signal intensity,[13],4130
same,SPOT peptide array binding signal intensity,[14],2.83
same,SPOT peptide array binding signal intensity,[15],7
same,SPOT peptide array binding signal intensity,[16],33
same,SPOT peptide array binding signal intensity,[17],4
same,SPOT peptide array binding signal intensity,[18],608
same,SPOT peptide array binding signal intensity,[19],495
same,SPOT peptide array binding signal intensity,[20],1450
same,SPOT peptide array binding signal intensity,[21],122
same,SPOT peptide array binding signal intensity,[22],220
same,SPOT peptide array binding signal intensity,[23],135
same,SPOT peptide array binding signal intensity,[24],161
same,SPOT peptide array binding signal intensity,[25],270
same,SPOT peptide array binding signal intensity,[26],0.25
same,SPOT peptide array binding signal intensity,[27],13.5
same,SPOT peptide array binding signal intensity,[28],0.25
same,SPOT peptide array binding signal intensity,[29],95.5
same,SPOT peptide array binding signal intensity,[30],6.75
same,SPOT peptide array binding signal intensity,[31],2950
same,SPOT peptide array binding signal intensity,[32],28.8
same,SPOT peptide array binding signal intensity,[33],5.25
same,SPOT peptide array binding signal intensity,[34],72
same,SPOT peptide array binding signal intensity,[35],1270
same,SPOT peptide array binding signal intensity,[36],0.25
same,SPOT peptide array binding signal intensity,[37],73
same,SPOT peptide array binding signal intensity,[38],271
same,SPOT peptide array binding signal intensity,[39],45
same,SPOT peptide array binding signal intensity,[40],56
same,SPOT peptide array binding signal intensity,[41],30.5
same,SPOT peptide array binding signal intensity,[42],65
same,SPOT peptide array binding signal intensity,[43],104
same,SPOT peptide array binding signal intensity,[44],≤ 0
same,SPOT peptide array binding signal intensity,[45],779
same,SPOT peptide array binding signal intensity,[46],37.2
same,SPOT peptide array binding signal intensity,[47],370
same,SPOT peptide array binding signal intensity,[48],808
same,SPOT peptide array binding signal intensity,[49],31
same,SPOT peptide array binding signal intensity,[50],70.5
same,SPOT peptide array binding signal intensity,[51],122
same,SPOT peptide array binding signal intensity,[52],6040
same,SPOT peptide array binding signal intensity,[53],50.5
same,SPOT peptide array binding signal intensity,[54],93.5
same,SPOT peptide array binding signal intensity,[55],271
same,SPOT peptide array binding signal intensity,[56],247
same,SPOT peptide array binding signal intensity,[57],17.2
same,SPOT peptide array binding signal intensity,[58],90
same,SPOT peptide array binding signal intensity,[59],66.5
same,SPOT peptide array binding signal intensity,[60],370
same,SPOT peptide array binding signal intensity,[61],130
same,SPOT peptide array binding signal intensity,[62],6
same,SPOT peptide array binding signal intensity,[63],134
same,SPOT peptide array binding signal intensity,[64],25
same,SPOT peptide array binding signal intensity,[65],148
same,SPOT peptide array binding signal intensity,[66],178
same,SPOT peptide array binding signal intensity,[67],61.5
same,SPOT peptide array binding signal intensity,[68],1750
same,SPOT peptide array binding signal intensity,[69],390
same,SPOT peptide array binding signal intensity,[70],440
same,SPOT peptide array binding signal intensity,[71],20
same,SPOT peptide array binding signal intensity,[72],34
same,SPOT peptide array binding signal intensity,[73],3
same,SPOT peptide array binding signal intensity,[74],2
PLQSKIPMLPSRRTM,SPOT peptide array binding signal intensity,[1],98.5
same,SPOT peptide array binding signal intensity,[2],267
same,SPOT peptide array binding signal intensity,[3],26.5
same,SPOT peptide array binding signal intensity,[4],48
same,SPOT peptide array binding signal intensity,[5],9
same,SPOT peptide array binding signal intensity,[6],3
same,SPOT peptide array binding signal intensity,[7],98.5
same,SPOT peptide array binding signal intensity,[8],211
same,SPOT peptide array binding signal intensity,[9],300
same,SPOT peptide array binding signal intensity,[10],555
same,SPOT peptide array binding signal intensity,[11],4990
same,SPOT peptide array binding signal intensity,[12],≤ 0
same,SPOT peptide array binding signal intensity,[13],302
same,SPOT peptide array binding signal intensity,[14],483
same,SPOT peptide array binding signal intensity,[15],131
same,SPOT peptide array binding signal intensity,[16],28
same,SPOT peptide array binding signal intensity,[17],6.5
same,SPOT peptide array binding signal intensity,[18],470
same,SPOT peptide array binding signal intensity,[19],342
same,SPOT peptide array binding signal intensity,[20],694
same,SPOT peptide array binding signal intensity,[21],10.5
same,SPOT peptide array binding signal intensity,[22],274
same,SPOT peptide array binding signal intensity,[23],224
same,SPOT peptide array binding signal intensity,[24],18.5
same,SPOT peptide array binding signal intensity,[25],897
same,SPOT peptide array binding signal intensity,[26],1
same,SPOT peptide array binding signal intensity,[27],195
same,SPOT peptide array binding signal intensity,[28],18.2
same,SPOT peptide array binding signal intensity,[29],5220
same,SPOT peptide array binding signal intensity,[30],30
TKRKRPARLIFYDSK,SPOT peptide array binding signal intensity,[61],0.75
same,SPOT peptide array binding signal intensity,[62],8
same,SPOT peptide array binding signal intensity,[63],172
same,SPOT peptide array binding signal intensity,[64],27.5
same,SPOT peptide array binding signal intensity,[65],380
same,SPOT peptide array binding signal intensity,[66],299
same,SPOT peptide array binding signal intensity,[67],4
same,SPOT peptide array binding signal intensity,[68],205
same,SPOT peptide array binding signal intensity,[69],4.25
same,SPOT peptide array binding signal intensity,[70],584
same,SPOT peptide array binding signal intensity,[71],11
same,SPOT peptide array binding signal intensity,[72],4.33
same,SPOT peptide array binding signal intensity,[73],4
same,SPOT peptide array binding signal intensity,[74],7
